# Laboratory results reported in article PMC7862700, “An all-to-all approach to the identification of sequence-specific readers for epigenetic DNA modifications on cytosine”.
# Key:
# Experiment in all cases: DAPPL (digital affinity profiling via proximity ligation, sequencing); 10 mM Tris-HCl pH 7.5, 50 mM NaCl, 1 mM DTT, 4% glycerol, room temperature, 30 min; GST-TFs on glutathione beads, 16-mer random dsDNA library, 0.1% formaldehyde crosslink after washing; high values mean tight binding
# FEV = target: T1, FEV (Homo sapiens, UniProt Q99581 1-238); details: protein: recombinant; tags: N-terminal GST; dsDNA, one strand shown
# T1 sequence: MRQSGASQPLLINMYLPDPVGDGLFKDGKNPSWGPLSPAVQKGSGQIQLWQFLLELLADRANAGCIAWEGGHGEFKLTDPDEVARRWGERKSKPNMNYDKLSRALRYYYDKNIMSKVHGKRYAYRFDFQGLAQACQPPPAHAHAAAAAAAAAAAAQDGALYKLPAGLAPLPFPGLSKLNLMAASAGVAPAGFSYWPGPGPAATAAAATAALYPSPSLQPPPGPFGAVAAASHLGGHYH
# How it was run: (§1)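 Human transcription factors fused to GST were expressed in yeast, captured on glutathione beads, given DNA barcodes and pooled with a GST-only negative control. Pools were incubated with 200 nmole of a 16-mer random double-stranded DNA library in Tris/NaCl/DTT/glycerol buffer at room temperature for 30 min. They were then washed, crosslinked with 0.1% formaldehyde, proximity-ligated (BsaI/T4 ligase, 1 h, 37 °C), PCR-amplified and sequenced on an Illumina NextSeq500. Binding signal is each 6-mer's read frequency for a factor divided by its frequency for the GST control.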
# ETV5 = ETV5 (Homo sapiens, UniProt P41161 1-510); details: protein: recombinant; tags: N-terminal GST; dsDNA, one strand shown
# How it was run: as §1
# HSF1 = HSF1 (Homo sapiens, UniProt Q00613 1-529); details: protein: recombinant; tags: N-terminal GST; chain copies: 3; dsDNA, one strand shown
# How it was run: as §1
# SPIC = target: T2, SPIC (Homo sapiens, UniProt Q8N5J4 1-248); details: protein: recombinant; tags: N-terminal GST; dsDNA, one strand shown
# T2 sequence: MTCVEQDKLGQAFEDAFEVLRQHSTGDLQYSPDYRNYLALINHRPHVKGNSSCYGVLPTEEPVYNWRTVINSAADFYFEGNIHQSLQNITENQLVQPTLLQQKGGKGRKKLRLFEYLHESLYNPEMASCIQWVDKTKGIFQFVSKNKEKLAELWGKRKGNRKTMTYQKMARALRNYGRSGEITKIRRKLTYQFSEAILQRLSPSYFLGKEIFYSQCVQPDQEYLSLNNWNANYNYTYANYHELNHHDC
# How it was run: as §1
# ELF4 = ELF4 (Homo sapiens, UniProt Q99607 1-663); details: protein: recombinant; tags: N-terminal GST; dsDNA, one strand shown
# How it was run: as §1
# ELK4 = target: T3, ELK4 (Homo sapiens, UniProt P28324-2 1-405); details: protein: recombinant; tags: N-terminal GST; dsDNA, one strand shown
# T3 sequence: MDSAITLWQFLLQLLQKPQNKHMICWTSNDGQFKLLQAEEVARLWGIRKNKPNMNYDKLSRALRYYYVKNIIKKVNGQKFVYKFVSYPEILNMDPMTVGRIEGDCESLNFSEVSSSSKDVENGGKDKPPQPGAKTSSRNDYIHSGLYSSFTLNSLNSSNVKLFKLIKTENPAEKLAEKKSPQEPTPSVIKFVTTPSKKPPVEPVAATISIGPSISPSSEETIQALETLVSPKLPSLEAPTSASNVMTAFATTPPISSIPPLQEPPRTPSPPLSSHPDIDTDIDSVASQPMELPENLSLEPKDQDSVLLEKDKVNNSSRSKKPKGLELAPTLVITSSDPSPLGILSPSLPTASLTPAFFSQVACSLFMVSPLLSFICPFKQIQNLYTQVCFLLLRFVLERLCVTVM
# How it was run: as §1
# ETV2 = target: T4, ETV2 (Homo sapiens, UniProt O00321 1-342); details: protein: recombinant; tags: N-terminal GST; dsDNA, one strand shown
# T4 sequence: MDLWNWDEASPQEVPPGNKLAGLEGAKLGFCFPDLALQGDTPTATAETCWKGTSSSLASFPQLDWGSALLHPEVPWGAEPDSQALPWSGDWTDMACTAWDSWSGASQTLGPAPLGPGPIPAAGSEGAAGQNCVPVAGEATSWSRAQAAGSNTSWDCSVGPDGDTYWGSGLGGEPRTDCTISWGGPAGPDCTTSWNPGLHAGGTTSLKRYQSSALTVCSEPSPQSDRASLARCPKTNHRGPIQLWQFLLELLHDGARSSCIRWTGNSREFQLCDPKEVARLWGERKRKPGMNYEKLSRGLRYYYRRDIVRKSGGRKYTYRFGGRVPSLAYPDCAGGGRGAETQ
# How it was run: as §1
# ELF3 = target: T5, ELF3 (Homo sapiens, UniProt P78545 1-371); details: protein: recombinant; tags: N-terminal GST; dsDNA, one strand shown
# T5 sequence: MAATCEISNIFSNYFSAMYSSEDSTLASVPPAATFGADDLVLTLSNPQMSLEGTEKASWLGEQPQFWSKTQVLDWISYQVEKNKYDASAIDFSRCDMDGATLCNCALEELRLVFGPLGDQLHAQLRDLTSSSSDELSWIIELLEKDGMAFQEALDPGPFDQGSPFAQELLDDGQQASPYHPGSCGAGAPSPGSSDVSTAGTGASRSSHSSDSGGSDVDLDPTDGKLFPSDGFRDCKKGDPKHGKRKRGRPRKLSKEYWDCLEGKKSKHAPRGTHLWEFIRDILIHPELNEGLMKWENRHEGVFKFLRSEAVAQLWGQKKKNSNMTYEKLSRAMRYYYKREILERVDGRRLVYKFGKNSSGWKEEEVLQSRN
# How it was run: as §1
# CRX = CRX (Homo sapiens, UniProt O43186 1-299); details: protein: recombinant; tags: N-terminal GST; dsDNA, one strand shown
# How it was run: as §1
# ETV1 = ETV1 (Homo sapiens, UniProt P50549 1-477); details: protein: recombinant; tags: N-terminal GST; dsDNA, one strand shown
# How it was run: as §1
# ERF = target: T6, ERF (Homo sapiens, UniProt P50548 1-548); details: protein: recombinant; tags: N-terminal GST; dsDNA, one strand shown
# T6 sequence: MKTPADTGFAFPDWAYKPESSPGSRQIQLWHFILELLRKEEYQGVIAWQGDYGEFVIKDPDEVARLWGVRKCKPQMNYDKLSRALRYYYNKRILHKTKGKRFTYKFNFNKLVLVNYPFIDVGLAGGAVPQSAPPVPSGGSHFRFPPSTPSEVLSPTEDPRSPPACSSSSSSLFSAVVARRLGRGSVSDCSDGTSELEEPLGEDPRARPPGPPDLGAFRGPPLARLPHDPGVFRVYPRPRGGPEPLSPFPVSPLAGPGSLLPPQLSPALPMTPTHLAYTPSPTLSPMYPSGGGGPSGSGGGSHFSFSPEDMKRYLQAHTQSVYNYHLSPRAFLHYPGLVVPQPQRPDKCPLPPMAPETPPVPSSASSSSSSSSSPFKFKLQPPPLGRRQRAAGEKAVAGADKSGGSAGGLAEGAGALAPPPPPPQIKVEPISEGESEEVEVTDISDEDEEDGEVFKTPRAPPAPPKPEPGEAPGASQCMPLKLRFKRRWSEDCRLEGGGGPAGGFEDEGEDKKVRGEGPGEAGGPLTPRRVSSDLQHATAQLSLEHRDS
# How it was run: as §1
# ETV3L = target: T7, ETV3L (Homo sapiens, UniProt Q6ZN32 1-361); details: protein: recombinant; tags: N-terminal GST; dsDNA, one strand shown
# T7 sequence: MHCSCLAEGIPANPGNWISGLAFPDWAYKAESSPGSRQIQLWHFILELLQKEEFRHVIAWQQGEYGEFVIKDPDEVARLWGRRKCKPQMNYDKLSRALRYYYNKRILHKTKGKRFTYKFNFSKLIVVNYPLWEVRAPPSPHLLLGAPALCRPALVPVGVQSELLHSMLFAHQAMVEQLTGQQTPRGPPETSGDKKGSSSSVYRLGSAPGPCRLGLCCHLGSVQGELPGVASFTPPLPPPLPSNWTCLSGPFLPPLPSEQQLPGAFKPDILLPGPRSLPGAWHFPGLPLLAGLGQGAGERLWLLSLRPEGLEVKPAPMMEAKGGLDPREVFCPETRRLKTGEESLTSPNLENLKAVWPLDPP
# How it was run: as §1
# ETS2 = target: T8, ETS2 (Homo sapiens, UniProt P15036 1-469); details: protein: recombinant; tags: N-terminal GST; dsDNA, one strand shown
# T8 sequence: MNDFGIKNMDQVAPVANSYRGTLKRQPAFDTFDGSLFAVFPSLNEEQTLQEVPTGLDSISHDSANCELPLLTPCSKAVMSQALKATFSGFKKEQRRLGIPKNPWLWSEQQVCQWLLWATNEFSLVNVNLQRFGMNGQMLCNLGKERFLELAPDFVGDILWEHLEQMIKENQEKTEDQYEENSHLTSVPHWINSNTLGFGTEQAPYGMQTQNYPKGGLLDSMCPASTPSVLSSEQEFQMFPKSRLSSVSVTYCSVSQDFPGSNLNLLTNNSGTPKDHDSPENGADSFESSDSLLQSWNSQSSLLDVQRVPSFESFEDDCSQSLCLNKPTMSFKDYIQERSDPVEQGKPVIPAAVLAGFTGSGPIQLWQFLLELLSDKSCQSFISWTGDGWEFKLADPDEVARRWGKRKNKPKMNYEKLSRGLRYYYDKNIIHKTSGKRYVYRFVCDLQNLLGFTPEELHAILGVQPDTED
# How it was run: as §1
# SPDEF = target: T9, SPDEF (Homo sapiens, UniProt O95238 1-335); details: protein: recombinant; tags: N-terminal GST; dsDNA, one strand shown
# T9 sequence: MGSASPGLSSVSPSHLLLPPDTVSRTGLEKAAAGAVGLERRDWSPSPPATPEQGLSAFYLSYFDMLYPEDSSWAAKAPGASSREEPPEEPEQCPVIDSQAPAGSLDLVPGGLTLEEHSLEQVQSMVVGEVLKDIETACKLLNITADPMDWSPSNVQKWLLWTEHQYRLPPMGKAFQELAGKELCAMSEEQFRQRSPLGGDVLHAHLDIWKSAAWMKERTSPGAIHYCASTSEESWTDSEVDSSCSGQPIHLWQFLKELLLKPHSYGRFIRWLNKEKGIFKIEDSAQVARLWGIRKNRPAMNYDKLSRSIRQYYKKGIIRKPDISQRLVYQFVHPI
# How it was run: as §1
# ETV7 = target: T10, ETV7 (Homo sapiens, UniProt Q9Y603 1-341); details: protein: recombinant; tags: N-terminal GST; dsDNA, one strand shown
# T10 sequence: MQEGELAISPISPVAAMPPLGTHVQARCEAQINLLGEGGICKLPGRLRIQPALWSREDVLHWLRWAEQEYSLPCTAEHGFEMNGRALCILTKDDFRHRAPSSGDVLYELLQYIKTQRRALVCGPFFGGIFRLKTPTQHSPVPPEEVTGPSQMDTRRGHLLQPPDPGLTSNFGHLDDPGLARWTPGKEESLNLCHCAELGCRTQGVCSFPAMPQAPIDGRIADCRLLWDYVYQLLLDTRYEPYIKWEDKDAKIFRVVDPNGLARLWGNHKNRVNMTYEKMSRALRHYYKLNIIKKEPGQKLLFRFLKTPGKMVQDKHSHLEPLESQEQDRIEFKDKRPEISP
# How it was run: as §1
# ELF5 = target: T11, ELF5 (Homo sapiens, UniProt Q9UKW6-2 1-255); details: protein: recombinant; tags: N-terminal GST; dsDNA, one strand shown
# T11 sequence: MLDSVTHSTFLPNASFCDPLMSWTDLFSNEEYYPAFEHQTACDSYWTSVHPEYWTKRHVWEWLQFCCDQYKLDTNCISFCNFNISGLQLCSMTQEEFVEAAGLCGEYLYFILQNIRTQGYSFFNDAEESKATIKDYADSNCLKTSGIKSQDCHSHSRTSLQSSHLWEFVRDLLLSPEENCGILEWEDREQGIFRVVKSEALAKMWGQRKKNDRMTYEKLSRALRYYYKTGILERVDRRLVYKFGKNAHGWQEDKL
# How it was run: as §1
# ETV3 = target: T12, ETV3 (Homo sapiens, UniProt P41162-2 1-143); details: protein: recombinant; tags: N-terminal GST; dsDNA, one strand shown
# T12 sequence: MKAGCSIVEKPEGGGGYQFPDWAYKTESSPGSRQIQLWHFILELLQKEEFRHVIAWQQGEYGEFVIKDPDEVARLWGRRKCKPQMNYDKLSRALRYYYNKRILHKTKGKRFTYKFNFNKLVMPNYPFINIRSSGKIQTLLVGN
# How it was run: as §1
# ETV6 = ETV6 (Homo sapiens, UniProt P41212 1-452); details: protein: recombinant; tags: N-terminal GST; dsDNA, one strand shown
# How it was run: as §1
# ETV5, sequence (P41161 whole entry): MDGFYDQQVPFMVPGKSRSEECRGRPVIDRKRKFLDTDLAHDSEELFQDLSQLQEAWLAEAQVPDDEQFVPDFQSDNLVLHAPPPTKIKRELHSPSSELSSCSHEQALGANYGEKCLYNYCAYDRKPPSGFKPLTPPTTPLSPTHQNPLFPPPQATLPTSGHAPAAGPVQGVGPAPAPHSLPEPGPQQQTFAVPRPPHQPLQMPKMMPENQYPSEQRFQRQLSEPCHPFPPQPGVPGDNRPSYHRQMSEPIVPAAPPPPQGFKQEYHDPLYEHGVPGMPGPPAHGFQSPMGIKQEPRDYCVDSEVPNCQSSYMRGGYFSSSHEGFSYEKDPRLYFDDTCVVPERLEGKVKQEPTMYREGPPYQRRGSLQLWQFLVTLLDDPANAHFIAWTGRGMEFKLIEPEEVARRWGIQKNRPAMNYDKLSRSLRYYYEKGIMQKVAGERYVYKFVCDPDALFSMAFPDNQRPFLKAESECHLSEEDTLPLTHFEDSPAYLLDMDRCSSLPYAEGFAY
# HSF1, sequence (Q00613 whole entry): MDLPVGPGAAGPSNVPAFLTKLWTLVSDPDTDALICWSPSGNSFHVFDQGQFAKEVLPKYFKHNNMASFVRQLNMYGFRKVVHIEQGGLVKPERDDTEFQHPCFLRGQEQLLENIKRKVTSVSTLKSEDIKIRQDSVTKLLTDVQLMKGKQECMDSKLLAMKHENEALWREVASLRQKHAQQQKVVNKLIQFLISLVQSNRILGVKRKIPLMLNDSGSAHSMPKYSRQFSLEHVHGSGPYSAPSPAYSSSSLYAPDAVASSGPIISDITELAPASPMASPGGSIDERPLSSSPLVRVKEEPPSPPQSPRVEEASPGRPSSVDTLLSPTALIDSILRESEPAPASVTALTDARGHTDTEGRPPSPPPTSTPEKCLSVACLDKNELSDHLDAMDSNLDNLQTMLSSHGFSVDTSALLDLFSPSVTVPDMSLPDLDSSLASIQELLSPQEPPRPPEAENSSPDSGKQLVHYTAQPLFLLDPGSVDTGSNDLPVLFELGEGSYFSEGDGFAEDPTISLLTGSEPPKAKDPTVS
# ETV6, sequence (P41212 whole entry): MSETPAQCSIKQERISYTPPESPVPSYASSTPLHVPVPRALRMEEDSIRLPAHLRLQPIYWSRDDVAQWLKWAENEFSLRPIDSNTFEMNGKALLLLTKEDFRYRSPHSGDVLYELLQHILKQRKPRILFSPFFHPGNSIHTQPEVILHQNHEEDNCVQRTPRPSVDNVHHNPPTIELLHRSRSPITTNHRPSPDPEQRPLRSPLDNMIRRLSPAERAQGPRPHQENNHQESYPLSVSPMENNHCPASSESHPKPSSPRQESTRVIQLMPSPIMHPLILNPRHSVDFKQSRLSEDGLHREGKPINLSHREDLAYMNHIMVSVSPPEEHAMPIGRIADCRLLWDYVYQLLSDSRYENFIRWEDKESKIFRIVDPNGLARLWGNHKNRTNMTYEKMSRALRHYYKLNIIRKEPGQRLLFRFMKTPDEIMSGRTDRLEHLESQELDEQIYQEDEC
# ELF4, sequence (Q99607 whole entry): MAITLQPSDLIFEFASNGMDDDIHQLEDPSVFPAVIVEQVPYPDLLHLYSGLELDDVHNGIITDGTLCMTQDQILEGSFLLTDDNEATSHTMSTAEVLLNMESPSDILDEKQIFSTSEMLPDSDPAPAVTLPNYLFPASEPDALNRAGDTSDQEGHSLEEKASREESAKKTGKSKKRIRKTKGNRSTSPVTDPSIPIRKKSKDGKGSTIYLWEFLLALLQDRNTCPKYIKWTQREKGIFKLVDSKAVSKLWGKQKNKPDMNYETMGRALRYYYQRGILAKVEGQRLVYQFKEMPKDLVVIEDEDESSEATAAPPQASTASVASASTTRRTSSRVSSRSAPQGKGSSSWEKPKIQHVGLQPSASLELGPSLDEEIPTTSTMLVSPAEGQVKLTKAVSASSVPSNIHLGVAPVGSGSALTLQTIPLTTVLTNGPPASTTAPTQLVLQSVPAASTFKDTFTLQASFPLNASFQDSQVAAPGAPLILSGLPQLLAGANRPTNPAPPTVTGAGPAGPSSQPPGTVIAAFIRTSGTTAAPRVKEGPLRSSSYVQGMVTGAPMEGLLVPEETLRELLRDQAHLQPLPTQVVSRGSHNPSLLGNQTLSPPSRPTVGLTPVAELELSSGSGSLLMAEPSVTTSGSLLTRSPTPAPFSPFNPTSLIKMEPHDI
# CRX, sequence (O43186 whole entry): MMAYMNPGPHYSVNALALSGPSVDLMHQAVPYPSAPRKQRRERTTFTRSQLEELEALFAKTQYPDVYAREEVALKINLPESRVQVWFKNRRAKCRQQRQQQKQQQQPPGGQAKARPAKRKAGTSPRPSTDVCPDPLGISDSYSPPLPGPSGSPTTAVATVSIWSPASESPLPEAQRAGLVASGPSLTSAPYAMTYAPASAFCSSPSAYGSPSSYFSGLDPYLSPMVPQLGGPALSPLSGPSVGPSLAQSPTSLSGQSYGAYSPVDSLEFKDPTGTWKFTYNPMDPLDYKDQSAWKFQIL
# ETV1, sequence (P50549 whole entry): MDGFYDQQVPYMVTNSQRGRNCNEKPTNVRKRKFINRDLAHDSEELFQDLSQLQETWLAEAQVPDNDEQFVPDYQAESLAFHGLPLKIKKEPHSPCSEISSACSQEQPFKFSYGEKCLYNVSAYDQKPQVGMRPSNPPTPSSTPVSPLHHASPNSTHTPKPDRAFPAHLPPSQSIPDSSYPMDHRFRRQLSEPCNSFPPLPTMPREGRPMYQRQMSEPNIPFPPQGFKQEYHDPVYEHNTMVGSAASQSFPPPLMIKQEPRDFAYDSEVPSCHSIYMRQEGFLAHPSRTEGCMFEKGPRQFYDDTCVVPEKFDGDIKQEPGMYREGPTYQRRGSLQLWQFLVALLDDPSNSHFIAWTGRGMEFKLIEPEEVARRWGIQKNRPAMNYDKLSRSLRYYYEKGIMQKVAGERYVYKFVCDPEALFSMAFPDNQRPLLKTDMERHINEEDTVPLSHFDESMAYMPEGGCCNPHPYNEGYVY
sequence,measurement,setting,value
ATATTA,binding signal,FEV,"1.07 fold enrichment (6-mer frequency, TF over GST control)"
same,binding signal,ETV5,"1.14 fold enrichment (6-mer frequency, TF over GST control)"
same,binding signal,HSF1,"1.35 fold enrichment (6-mer frequency, TF over GST control)"
same,binding signal,SPIC,"1.23 fold enrichment (6-mer frequency, TF over GST control)"
same,binding signal,ELF4,"1.13 fold enrichment (6-mer frequency, TF over GST control)"
same,binding signal,ELK4,"1.16 fold enrichment (6-mer frequency, TF over GST control)"
same,binding signal,ETV2,"1.13 fold enrichment (6-mer frequency, TF over GST control)"
same,binding signal,ELF3,"1.21 fold enrichment (6-mer frequency, TF over GST control)"
same,binding signal,CRX,"1.8 fold enrichment (6-mer frequency, TF over GST control)"
same,binding signal,ETV1,"1.17 fold enrichment (6-mer frequency, TF over GST control)"
same,binding signal,ERF,"1.16 fold enrichment (6-mer frequency, TF over GST control)"
same,binding signal,ETV3L,"1.17 fold enrichment (6-mer frequency, TF over GST control)"
same,binding signal,ETS2,"1.06 fold enrichment (6-mer frequency, TF over GST control)"
same,binding signal,SPDEF,"1.11 fold enrichment (6-mer frequency, TF over GST control)"
same,binding signal,ETV7,"1.1 fold enrichment (6-mer frequency, TF over GST control)"
same,binding signal,ELF5,"1.09 fold enrichment (6-mer frequency, TF over GST control)"
same,binding signal,ETV3,"1.18 fold enrichment (6-mer frequency, TF over GST control)"
same,binding signal,ETV6,"1.13 fold enrichment (6-mer frequency, TF over GST control)"
